From PubChem BioAssay (EPA / NIEHS)
Values joined by “and” are separate entries in the source; they are usually repeats but may differ in a detail not shown here. Equal entries are not always repeated. Active and inactive are the calls of the source. How the source made its calls: active means hit-call score of the fitted dose curve at least 0.9, where 1 is the maximum; inactive means score below 0.9.

Experiments:
[1] = read-out: flavin-containing dimethylaniline monooxygenases 3 (FMO3), FMO3 (gene 2328); assay: LTEA_HepaRG_FMO3: Life Technologies and Expression Analysis (LTEA) Assay for flavin-containing dimethylaniline monooxygenases 3 (FMO3) using HepaRG (AID 2283453); details: mRNA level, 48 h; actives raise or lower the signal
Summary of the method: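 Eight-point concentration-response in serum-free HepaRG cultures (top 100 uM, 0.5% DMSO, 48 h). Read-out: FMO3 mRNA level normalized to three endogenous control genes, fitted bidirectionally versus vehicle.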

[2] = read-out: Cytochrome P450 (CYP1A1), CYP1A1 (gene 1543); assay: LTEA_HepaRG_CYP1A1: Life Technologies and Expression Analysis (LTEA) Assay for Cytochrome P450 (CYP1A1) using HepaRG (AID 2283454); details: mRNA level, 48 h; actives raise or lower the signal
Summary of the method: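 Differentiated human HepaRG cells, after 48 h plating, exposed in duplicate for 48 h in serum-free induction medium to 8 half-log concentrations up to 100 uM in 0.5% DMSO. CYP1A1 mRNA by qRT-PCR, normalized to ACTB/GAPDH/POLR2A; bidirectional fit versus DMSO.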

[3] = read-out: CFLAR gene, CFLAR (gene 8837); assay: LTEA_HepaRG_CFLAR: Life Technologies and Expression Analysis (LTEA) Assay for CFLAR gene using HepaRG (AID 2283455); details: mRNA level, 48 h; actives raise or lower the signal
Summary of the method: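 Transcript level by qRT-PCR (normalized to ACTB, GAPDH and POLR2A) after 48 h chemical exposure of HepaRG cells, top concentration 100 uM with half-log steps, 0.5% DMSO vehicle, duplicates; fitted bidirectionally against DMSO baseline.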

[4] = read-out: Forkhead box O1 (FOXO1), FOXO1 (gene 2308); assay: LTEA_HepaRG_FOXO1: Life Technologies and Expression Analysis (LTEA) Assay for Forkhead box O1 (FOXO1) using HepaRG (AID 2283456); details: mRNA level, 48 h; actives raise or lower the signal
Summary of the method: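 FOXO1 transcript quantified by qRT-PCR after 48 h chemical exposure (top 100 uM, half-log steps, 0.5% DMSO) of HepaRG cells, housekeeping-normalized (ACTB/GAPDH/POLR2A). Changes fitted in both directions relative to vehicle.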

[5] = read-out: growth arrest and DNA damage 45 (GADD45A), GADD45A (gene 1647); assay: LTEA_HepaRG_GADD45A: Life Technologies and Expression Analysis (LTEA) Assay for growth arrest and DNA damage 45 (GADD45A) using HepaRG (AID 2283458); details: mRNA level, 48 h; actives raise or lower the signal
Summary of the method: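 HepaRG, 48 h exposure, 8 conc. (top 100 uM, half-log steps), 0.5% DMSO vehicle, duplicates. Read-out: qRT-PCR mRNA level, housekeeping-normalized (ACTB/GAPDH/POLR2A). Curves fit bidirectionally vs DMSO baseline.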

[6] = read-out: Forkhead box O3 (FOXO3), FOXO3 (gene 2309); assay: LTEA_HepaRG_FOXO3: Life Technologies and Expression Analysis (LTEA) Assay for Forkhead box O3 (FOXO3) using HepaRG (AID 2283459); details: mRNA level, 48 h; actives raise or lower the signal
Summary of the method: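 FOXO3 transcript measured by qRT-PCR (normalized to ACTB, GAPDH, POLR2A) after 48 h exposure of HepaRG cells in serum-free induction medium. Duplicates, eight half-log concentrations up to 100 uM, 0.5% DMSO; gain or loss fitted against DMSO.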

[7] = read-out: ABC Transporter (ABCB1), ABCB1 (gene 5243); assay: LTEA_HepaRG_ABCB1: Life Technologies and Expression Analysis (LTEA) Assay for ABC Transporter (ABCB1) using HepaRG (AID 2283460); details: mRNA level, 48 h; actives raise or lower the signal
Summary of the method: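 ABCB1 transcript level measured by TaqMan qRT-PCR against three housekeeping genes after 48 h chemical exposure of differentiated HepaRG cells. Top concentration 100 uM, half-log steps, eight points, 0.5% DMSO vehicle; bidirectional fit relative to DMSO.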

[8] = read-out: growth arrest and DNA damage 45 (GADD45B), GADD45B (gene 4616); assay: LTEA_HepaRG_GADD45B: Life Technologies and Expression Analysis (LTEA) Assay for growth arrest and DNA damage 45 (GADD45B) using HepaRG (AID 2283461); details: mRNA level, 48 h; actives raise or lower the signal
Summary of the method: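 Differentiated human HepaRG cells in serum-free induction medium exposed 48 h in duplicate to eight concentrations, top 100 uM, half-log steps, 0.5% DMSO. GADD45B mRNA by TaqMan qRT-PCR, normalized to ACTB, GAPDH, POLR2A; bidirectional fit versus DMSO.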

[9] = read-out: ABC Transporter (ABCC3), ABCC3 (gene 8714); assay: LTEA_HepaRG_ABCC3: Life Technologies and Expression Analysis (LTEA) Assay for ABC Transporter (ABCC3) using HepaRG (AID 2283462); details: mRNA level, 48 h; actives raise or lower the signal
Summary of the method: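 Differentiated human HepaRG cells exposed 48 h in serum-free induction medium, 0.5% DMSO vehicle, 8-point half-log series to 100 uM in duplicate. ABCC3 mRNA by qRT-PCR, normalised to ACTB, GAPDH, POLR2A; bidirectional fit vs DMSO.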

[10] = CEETOX_H295R_TESTO: CeeTox H295R High-throughput Steroidogenesis Assay for Testosterone (TESTO) (AID 2283457); details: actives raise or lower the signal;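 on AC50: cells exposed to chemicals for 48 h before medium collection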
Summary of the method: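 H295R adrenal cells, passage ≤10, exposed to chemicals for 48 h. Testosterone in medium measured by MTBE extraction and HPLC-MS/MS against a 7-point standard curve. Bidirectional fit versus DMSO; MTT viability checked in the same wells.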

Measured: AC50

CSc1nnc(C(C)(C)C)c(=O)n1N
not listed: [10]
inactive: all other assays above

CCCCOC(=O)[C@@H](C)Oc1ccc(Oc2ccc(C#N)cc2F)cc1
active: [2] 23.3 µM
not listed: [10]
inactive: all other assays above

CCOC(=O)CC(SP(=O)(OC)OC)C(=O)OCC (configuration not stated)
active: [2] 30.8 µM
not listed: [10]
inactive: all other assays above

CC1=NNC(=O)N(/N=C/c2cccnc2)C1
active: [2] 27.5 µM
not listed: [10]
inactive: all other assays above

CCCOCC(=Nc1ccc(Cl)cc1C(F)(F)F)n1ccnc1
active: [1] 73 µM | [2] 12.8 µM | [3] 50 µM | [4] 50 µM | [6] 40 µM | [7] 80.5 µM | [8] 92 µM
inactive: [5] | [9]

COc1cccc(C(=O)NN(C(=O)c2cc(C)cc(C)c2)C(C)(C)C)c1C
active: [2] 50 µM | [7] 4.33 µM
not listed: [10]
inactive: all other assays above

CCOP(=O)(OCC)Oc1cc(C)nc(C(C)C)n1
active: [2] 50.2 µM
not listed: [10]
inactive: all other assays above

CNc1cnn(-c2cccc(C(F)(F)F)c2)c(=O)c1Cl
inactive: [3] | [4] | [5] | [9]
active: [1] 38.8 µM | [2] 3.99 µM | [6] 31.1 µM | [7] 74.9 µM | [8] 50 µM

CCNc1nc(Cl)nc(NC(C)(C)C#N)n1
active: [2] 24.9 µM
not listed: [10]
inactive: all other assays above

CC(C1CC1)C(O)(Cn1cncn1)c1ccc(Cl)cc1 (configuration not stated)
active: [1] 77.7 µM | [2] 17 µM | [7] 13.1 µM
not listed: [10]
inactive: all other assays above

CCOC(=O)COc1cc(-c2nn(C)c(OC(F)F)c2Cl)c(F)cc1Cl
active: [2] 50 µM | [7] 34.3 µM
not listed: [1]
inactive: all other assays above

CCOP(=S)(OCC)SCCSCC
active: [7] 0.0511 µM
not listed: [10]
inactive: all other assays above

CC(C)=CC1C(C(=O)OCN2C(=O)C3=C(CCCC3)C2=O)C1(C)C (configuration not stated)
active: [2] 50 µM
not listed: [10]
inactive: all other assays above

CCOP(=O)(NC(C)C)Oc1ccc(SC)c(C)c1 (configuration not stated)
active: [2] 50 µM | [10] 26.2 µM
not listed: [1]
inactive: all other assays above

CC(Oc1cccc(Cl)c1)C(=O)O (configuration not stated)
not listed: [10]
inactive: all other assays above

CN1COCN(Cc2cnc(Cl)s2)C1=N[N+](=O)[O-]
not listed: [10]
inactive: all other assays above

C#CC(C)(C)NC(=O)c1cc(Cl)cc(Cl)c1
active: [2] 33 µM | [7] 50 µM
not listed: [10]
inactive: all other assays above

CCOP(=S)(OCC)Oc1cc(C)nc(C(C)C)n1
active: [2] 33 µM
not listed: [10]
inactive: all other assays above

CCc1cccc(CC)c1N(COC)C(=O)CCl
active: [2] 50 µM
not listed: [10]
inactive: all other assays above

CCOP(=O)(SC(C)CC)N1CCSC1=O (configuration not stated)
not listed: [10]
inactive: all other assays above

CSc1nc(NC(C)C)nc(NC(C)C)n1
active: [1] 35.9 µM | [2] 22.4 µM | [7] 3.25 µM
not listed: [10]
inactive: all other assays above

S=C1NCCN1
not listed: [10]
inactive: all other assays above

COc1ccc(C(=CC(=O)N2CCOCC2)c2ccc(Cl)cc2)cc1OC
active: [2] 50 µM | [10] 32.8 µM
not listed: [1]
inactive: all other assays above

CCC(CC)Nc1c([N+](=O)[O-])cc(C)c(C)c1[N+](=O)[O-]
active: [2] 29.8 µM
not listed: [10]
inactive: all other assays above

CSC1=N[C@@](C)(c2ccccc2)C(=O)N1Nc1ccccc1
active: [1] 30.6 µM | [4] 31.2 µM | [5] 32 µM | [9] 23.2 µM
not listed: [10]
inactive: all other assays above

FC(F)C(F)(F)OCC(Cn1cncn1)c1ccc(Cl)cc1Cl (configuration not stated)
inactive: [6] | [7] | [8]
active: [1] 35.6 µM | [2] 3.17 µM | [3] 78.4 µM | [4] 75.3 µM | [5] 74.2 µM | [9] 21.1 µM

COP(=O)(OC)SCn1c(=O)oc2cc(Cl)cnc21
active: [2] 38.6 µM | [5] 0.029 µM
not listed: [10]
inactive: all other assays above

C#CCC1=C(C)C(OC(=O)C2C(C=C(C)C)C2(C)C)CC1=O (configuration not stated)
active: [2] 49.8 µM
not listed: [10]
inactive: all other assays above

CNC(=O)ON=C(SC)C(=O)N(C)C
inactive: all assays above

CON=C(C(=O)OC)c1ccccc1CON=C(C)c1cccc(C(F)(F)F)c1
active: [2] 50 µM
not listed: [10]
inactive: all other assays above

CCCSP(=O)(OCC)SCCC
active: [2] 40.8 µM
not listed: [1]
inactive: all other assays above

COP(=O)(OC)C(O)C(Cl)(Cl)Cl (configuration not stated)
active: [5] 0.12 µM
not listed: [2] | [10]
inactive: all other assays above

CN(C)[C@@H]1C(=O)C(C(N)=O)=C(O)[C@@]2(O)C(=O)C3=C(O)c4c(O)cccc4[C@@](C)(O)[C@H]3[C@H](O)[C@@H]12
active: [2] 66.4 µM and 18.3 µM
not listed: [10]
inactive: all other assays above
